The values below come from paper PMC7862700, “An all-to-all approach to the identification of sequence-specific readers for epigenetic DNA modifications on cytosine”.

One assay has as its target T1, ELK4 (Homo sapiens, UniProt P28324-2 1-405).
T1 sequence: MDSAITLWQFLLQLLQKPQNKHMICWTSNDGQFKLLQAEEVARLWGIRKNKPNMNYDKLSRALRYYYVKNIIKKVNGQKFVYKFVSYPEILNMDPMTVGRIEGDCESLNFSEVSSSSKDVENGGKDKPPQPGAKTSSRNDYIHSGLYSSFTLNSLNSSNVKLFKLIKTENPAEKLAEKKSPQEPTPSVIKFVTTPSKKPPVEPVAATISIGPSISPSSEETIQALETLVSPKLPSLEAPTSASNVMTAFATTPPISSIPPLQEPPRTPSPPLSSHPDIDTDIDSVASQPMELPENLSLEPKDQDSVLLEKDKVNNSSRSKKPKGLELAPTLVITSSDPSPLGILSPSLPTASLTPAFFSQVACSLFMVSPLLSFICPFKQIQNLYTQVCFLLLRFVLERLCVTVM
Nature of the assay: DAPPL (digital affinity profiling via proximity ligation, sequencing); 10 mM Tris-HCl pH 7.5, 50 mM NaCl, 1 mM DTT, 4% glycerol, room temperature, 30 min; GST-TFs on glutathione beads, 16-mer random dsDNA library, 0.1% formaldehyde crosslink after washing; high values mean tight binding. The following applies: protein: recombinant; tags: N-terminal GST; dsDNA, one strand shown. In a few lines:
(§1)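 After expression in yeast as GST fusions, human transcription factors were bound to glutathione beads, DNA-barcoded and mixed with a tag-only sample. The pools were incubated with 200 nmole of a 16-mer random double-stranded DNA library in Tris/NaCl/DTT/glycerol buffer (30 min, room temperature), washed and crosslinked with 0.1% formaldehyde. Proximity ligation with BsaI/T4 ligase ran for 1 h at 37 °C, before PCR amplification and sequencing on an Illumina NextSeq500. Binding signal is a hexamer's read frequency for a factor divided by its frequency for the tag-only sample.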
CACCCT: the binding signal was 1.07 fold enrichment (6-mer frequency, TF over GST control). Still for that read-out and setting: next, TGCGGA: 1.13 fold enrichment (6-mer frequency, TF over GST control); CTCACC: 1.2 fold enrichment (6-mer frequency, TF over GST control).

As for GCCACT, the binding signal was 1.24 fold enrichment (6-mer frequency, TF over GST control).

As to TGTCAC, the binding signal is 1.25 fold enrichment (6-mer frequency, TF over GST control).

As for GCTACA, the binding signal is 1.24 fold enrichment (6-mer frequency, TF over GST control). CCACAT: the binding signal is 1.28 fold enrichment (6-mer frequency, TF over GST control). On the same count and under the same terms, next, CACAAC: 1.25 fold enrichment (6-mer frequency, TF over GST control). GGCCTC: the binding signal is 1.17 fold enrichment (6-mer frequency, TF over GST control). Still for that read-out and setting: the value for GCTACC was 1.04 fold enrichment (6-mer frequency, TF over GST control); that for ACAACC was 1.19 fold enrichment (6-mer frequency, TF over GST control); that for CAACAT was 1.23 fold enrichment (6-mer frequency, TF over GST control). Consider CAAACT, for which the binding signal is 1.15 fold enrichment (6-mer frequency, TF over GST control). Take TGCATG: the binding signal is 1.05 fold enrichment (6-mer frequency, TF over GST control). As for GTCCTT, the binding signal is 1.15 fold enrichment (6-mer frequency, TF over GST control). Still for that read-out and setting: next, GGATGC: 1.13 fold enrichment (6-mer frequency, TF over GST control); AGCGAC: 1.25 fold enrichment (6-mer frequency, TF over GST control); AACCGG: 1.26 fold enrichment (6-mer frequency, TF over GST control). Take ACCTGA: the binding signal is 1.14 fold enrichment (6-mer frequency, TF over GST control). Turning to CCCGGC, the binding signal is 1.27 fold enrichment (6-mer frequency, TF over GST control). Same read-out and setting: next, CCGCCG: 1.27 fold enrichment (6-mer frequency, TF over GST control). Regarding CGTATC, the binding signal was 1.16 fold enrichment (6-mer frequency, TF over GST control).

CACACT: the binding signal was 1.13 fold enrichment (6-mer frequency, TF over GST control). The same measure, in the same setting: the value for TGGCAG was 1.01 fold enrichment (6-mer frequency, TF over GST control). The same measure, in the same setting: next, GTCCTC: 1.34 fold enrichment (6-mer frequency, TF over GST control). In the case of GACTAC, the binding signal was 1.18 fold enrichment (6-mer frequency, TF over GST control).

As for CCAACA, the binding signal is 1.08 fold enrichment (6-mer frequency, TF over GST control). The same measure, in the same setting: the value for GTACAA was 1.18 fold enrichment (6-mer frequency, TF over GST control); that for TGCACC was 1.3 fold enrichment (6-mer frequency, TF over GST control); that for CCCCCG was 1.16 fold enrichment (6-mer frequency, TF over GST control). For the sequence CGACAC, the binding signal is 1.14 fold enrichment (6-mer frequency, TF over GST control). For CTGTCC, the binding signal was 1.24 fold enrichment (6-mer frequency, TF over GST control). On the same count and under the same terms, next, GCACCC: 1.33 fold enrichment (6-mer frequency, TF over GST control). Take GACATC: the binding signal was 1.34 fold enrichment (6-mer frequency, TF over GST control).

As for CACATA, the binding signal is 1.07 fold enrichment (6-mer frequency, TF over GST control). With CGTACC, the binding signal was 1.18 fold enrichment (6-mer frequency, TF over GST control). Still for that read-out and setting: the value for GCTTGG was 1.11 fold enrichment (6-mer frequency, TF over GST control); that for ACACAC was 1.21 fold enrichment (6-mer frequency, TF over GST control). The same measure, in the same setting: the value for TGCGAC was 1.25 fold enrichment (6-mer frequency, TF over GST control); that for CCGTCA was 1.31 fold enrichment (6-mer frequency, TF over GST control).

Another assay has as its target T2, ETV2 (Homo sapiens, UniProt O00321 1-342).
T2 sequence: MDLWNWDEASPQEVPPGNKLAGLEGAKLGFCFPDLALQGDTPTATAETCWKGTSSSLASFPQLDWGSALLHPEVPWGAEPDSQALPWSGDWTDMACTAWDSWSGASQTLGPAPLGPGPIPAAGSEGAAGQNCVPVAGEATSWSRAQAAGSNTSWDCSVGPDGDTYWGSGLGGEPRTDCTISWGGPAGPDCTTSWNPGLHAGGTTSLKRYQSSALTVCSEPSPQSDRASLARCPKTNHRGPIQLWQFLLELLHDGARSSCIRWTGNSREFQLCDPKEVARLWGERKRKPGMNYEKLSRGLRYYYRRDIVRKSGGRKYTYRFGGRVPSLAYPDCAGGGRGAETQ
The description is as above. As to conditions: protein: recombinant; tags: N-terminal GST; dsDNA, one strand shown. A digest of the protocol:
as §1
Turning to CACCCT, the binding signal is 1.26 fold enrichment (6-mer frequency, TF over GST control). On the same count and under the same terms, the value for TGCGGA was 1.37 fold enrichment (6-mer frequency, TF over GST control); that for CTCACC was 1.17 fold enrichment (6-mer frequency, TF over GST control); that for GCCACT was 1.15 fold enrichment (6-mer frequency, TF over GST control). As to TGTCAC, the binding signal is 1.24 fold enrichment (6-mer frequency, TF over GST control). Same read-out and setting: next, GCTACA: 1.17 fold enrichment (6-mer frequency, TF over GST control); CCACAT: 1.17 fold enrichment (6-mer frequency, TF over GST control); CACAAC: 1.19 fold enrichment (6-mer frequency, TF over GST control). The same measure, in the same setting: the value for GGCCTC was 1.17 fold enrichment (6-mer frequency, TF over GST control); that for GCTACC was 1.08 fold enrichment (6-mer frequency, TF over GST control); that for ACAACC was 1.26 fold enrichment (6-mer frequency, TF over GST control).

Regarding CAACAT, the binding signal was 1.19 fold enrichment (6-mer frequency, TF over GST control). Still for that read-out and setting: the value for CAAACT was 1.21 fold enrichment (6-mer frequency, TF over GST control). The same measure, in the same setting: the value for TGCATG was 1.08 fold enrichment (6-mer frequency, TF over GST control); that for GTCCTT was 1.31 fold enrichment (6-mer frequency, TF over GST control); that for GGATGC was 1.06 fold enrichment (6-mer frequency, TF over GST control). Still for that read-out and setting: next, AGCGAC: 1.22 fold enrichment (6-mer frequency, TF over GST control); AACCGG: 1.45 fold enrichment (6-mer frequency, TF over GST control); ACCTGA: 1.02 fold enrichment (6-mer frequency, TF over GST control). For CCCGGC, the binding signal was 1.07 fold enrichment (6-mer frequency, TF over GST control).
